Inconclusive results are not listed. Active and inactive are the calls of the source. Unless noted, calls come from the whole dose curve; as a rule, active = well fitted curve in the direction sought with a large enough effect; inconclusive = small, poorly fitted or top-dose-only effect, or another doubt; inactive = no such curve, though single readings can be large; an effect the other way counts as inactive or inconclusive.
Experiments:
[1] = S16 Schwann cell viability assay (CellTiter-Glo assay) (AID 624031);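 note: cellular ATP luminescence as a viability measure; plate controls were DMSO-treated cells for no effect and cell-free wells for full effect; nearly all actives have a fitted effect of over 70% in size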
Outline: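 CellTiter-Glo ATP luminescence counter-screen in untransfected S16 rat Schwann cells, 24h compound exposure at 37 degree Celsius after overnight seeding (500-750 cells/well); response scaled between cell-free wells and DMSO (0% activity), curves classed by r2 and magnitude.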

[2] = S16 Schwann cell PMP22 intronic element beta-lactamase assay (AID 624044; calls by dose curve;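 note: 0% = DMSO and -100% = potassium clavulanate positive control; nearly all actives have a fitted effect of over 15% in size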); details: S16 rat Schwann cells, PMP22 element beta-lactamase FRET, 24 h; ratio activity, negative = inhibition: at 38.3 µM (top of the series)
Outline: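 Rat S16 Schwann cells with beta-Lac driven by a PMP22 intronic element, compound-treated 24 h at 37 °C. LiveBLAzer FRET B/G read: 460 nm normalized to potassium clavulanate vs DMSO; 535 nm FRET as viability; concentration-effect curves classified.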

[3] = tested on: AA1029; assay: qHTS profiling for inhibitors of Plasmodium falciparum proliferation (AID 504749); note: nearly all actives have a fitted effect of over 60% in size; note: potency is the fitted concentration of half-maximal effect;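 for activity, negative = inhibition: 0% = DMSO vehicle and full inhibition = artemisinin control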; details: P. falciparum in erythrocytes, SYBR Green DNA, 72 h; series mostly up to 28.7 µM
Outline: (§1)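 Infected RBCs, 0.3% parasitemia/2.5% Hct final; cpd 72 h, 37 C, 5% CO2; lysis buffer with saponin/triton/SYBR Green I, o/n RT dark; FI 485/535; norm. to artemisinin (0.29 uM) and DMSO.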

[4] = tested on: AS120; assay: as above; details: P. falciparum in erythrocytes, SYBR Green DNA, 72 h; series mostly up to 28.7 µM
Outline: as §1

[5] = tested on: ATS95; assay: as above; details: P. falciparum in erythrocytes, SYBR Green DNA, 72 h; series mostly up to 28.7 µM
Outline: as §1

[6] = tested on: CP194; assay: as above; details: P. falciparum in erythrocytes, SYBR Green DNA, 72 h; series mostly up to 28.7 µM
Outline: as §1

[7] = tested on: CP247; assay: as above; details: P. falciparum in erythrocytes, SYBR Green DNA, 72 h; series mostly up to 28.7 µM
Outline: as §1

[8] = tested on: CP266; assay: as above; details: P. falciparum in erythrocytes, SYBR Green DNA, 72 h; series mostly up to 28.7 µM
Outline: as §1

[9] = tested on: CP297; assay: as above; details: P. falciparum in erythrocytes, SYBR Green DNA, 72 h; series mostly up to 28.7 µM
Outline: as §1

[10] = tested on: DFO2036; assay: as above; details: P. falciparum in erythrocytes, SYBR Green DNA, 72 h; series mostly up to 28.7 µM
Outline: as §1

[11] = tested on: DIV14; assay: as above; details: P. falciparum in erythrocytes, SYBR Green DNA, 72 h; series mostly up to 28.7 µM
Outline: as §1

[12] = tested on: ICS; assay: as above; details: P. falciparum in erythrocytes, SYBR Green DNA, 72 h; series mostly up to 28.7 µM
Outline: as §1

[13] = tested on: P93_24; assay: as above; details: P. falciparum in erythrocytes, SYBR Green DNA, 72 h; series mostly up to 28.7 µM
Outline: as §1

[14] = tested on: P94_40; assay: as above; details: P. falciparum in erythrocytes, SYBR Green DNA, 72 h; series mostly up to 28.7 µM
Outline: as §1

[15] = tested on: PAD; assay: as above; details: P. falciparum in erythrocytes, SYBR Green DNA, 72 h; series mostly up to 28.7 µM
Outline: as §1

[16] = tested on: PC15; assay: as above; details: P. falciparum in erythrocytes, SYBR Green DNA, 72 h; series mostly up to 28.7 µM
Outline: as §1

[17] = tested on: PC26; assay: as above; details: P. falciparum in erythrocytes, SYBR Green DNA, 72 h; series mostly up to 28.7 µM
Outline: as §1

[18] = tested on: SC27B; assay: as above; details: P. falciparum in erythrocytes, SYBR Green DNA, 72 h; series mostly up to 28.7 µM
Outline: as §1

[19] = tested on: TAB165; assay: as above; details: P. falciparum in erythrocytes, SYBR Green DNA, 72 h; series mostly up to 28.7 µM
Outline: as §1

[20] = tested on: GB4; assay: as above; details: P. falciparum in erythrocytes, SYBR Green DNA, 72 h; series mostly up to 28.7 µM
Outline: as §1

CC(Cc1ccccc1)N(C)C (configuration not stated)
inactive: Potency [1] | Potency [2] | Potency [3] | Potency [4] | Potency [5] | Potency [6] | Potency [7] | Potency [8] | Potency [9] | Potency [10] | Potency [11] | Potency [12] | Potency [13] | Potency [14] | Potency [15] | Potency [16] | Potency [17] | Potency [18] | Potency [19]

CC12CCC3C4CCC(=O)C(O)=C4CCC3C1CCC2OC(=O)CCC1CCCC1 (configuration not stated)
inactive: Potency [1] | Potency [2] | Potency [3] | Potency [4] | Potency [5] | Potency [6] | Potency [7] | Potency [8] | Potency [9] | Potency [10] | Potency [11] | Potency [20] | Potency [13] | Potency [14] | Potency [15] | Potency [16] | Potency [17] | Potency [18] | Potency [19]

CCN(CC)C(=O)N[C@@H]1C=C2c3cccc4[nH]cc(c34)C[C@H]2N(C)C1
inactive: Potency [2] | Potency [8] | Potency [10]
active: Potency [4] 12600 nM | Potency [11] 13500 nM | Potency [20] 8490 nM | Potency [12] 8910 nM | Potency [13] 7940 nM | Potency [14] 8910 nM | Potency [17] 12000 nM | Potency [19] 12600 nM

C[C@]12CC[C@H]3[C@@H](CC[C@@]45O[C@@H]4C(=O)C(C#N)C[C@]35C)[C@@H]1CC[C@@H]2O (some centres not stated)
inactive: Potency [1] | Potency [2] | Potency [7] | Potency [8] | Potency [9] | Potency [11] | Potency [14] | Potency [15] | Potency [16] | Potency [17]

CCC/C=C/C=C/C(=O)OC1/C(=C/C(=O)OC)CC2CC(C(C)O)OC(=O)CC(O)CC3CC(OC(C)=O)C(C)(C)C(O)(CC4C/C(=C/C(=O)OC)CC(/C=C\C(C)(C)C1(O)O2)O4)O3 (configuration not stated)
inactive: Potency [1]
active: ratio activity, negative = inhibition [2] -43.6% | Potency [3] 1780 nM | Potency [4] 1000 nM | Potency [5] 2510 nM | Potency [7] 2820 nM | Potency [9] 1690 nM | Potency [10] 1260 nM | Potency [11] 1070 nM | Potency [20] 1510 nM | Potency [12] 562 nM | Potency [13] 2240 nM | Potency [14] 2240 nM | Potency [15] 1780 nM | Potency [16] 2240 nM | Potency [17] 953 nM | Potency [18] 2510 nM | Potency [19] 1410 nM

C=CC[C@]1(O)CCC2C3CCC4=CCCCC4C3CCC21C (some centres not stated)
inactive: Potency [2] | Potency [3] | Potency [4] | Potency [6] | Potency [7] | Potency [9] | Potency [10] | Potency [20] | Potency [13] | Potency [15] | Potency [17] | Potency [18] | Potency [19]

C#CC1(O)C=CC2C3CCC4=CC(=O)CCC4C3CCC21CC (configuration not stated)
active: Potency [7] 6310 nM | Potency [11] 6750 nM | Potency [16] 11200 nM | Potency [17] 6750 nM
inactive: Potency [1] | Potency [2] | Potency [4]

NC(Cc1ccc(Oc2cc(I)c(O)c(I)c2)c(I)c1)C(=O)O (configuration not stated)
inactive: Potency [1] | Potency [2] | Potency [3] | Potency [4] | Potency [5] | Potency [6] | Potency [8] | Potency [9] | Potency [11] | Potency [20] | Potency [12] | Potency [13] | Potency [15] | Potency [16] | Potency [17] | Potency [18] | Potency [19]

O=C1CC2OCC=C3CN4CCC56c7ccccc7N1C5[C@H]2[C@H]3C[C@H]46 (some centres not stated) (tested in a mixture with another compound)
inactive: Potency [1] | Potency [2] | Potency [5] | Potency [7] | Potency [8] | Potency [9] | Potency [10] | Potency [13] | Potency [14] | Potency [16] | Potency [18] | Potency [19]

CC(C)CCC(=O)OC1CCC2C3CCC4=CC(=O)CC[C@]4(C)C3CC[C@]12C (some centres not stated)
inactive: Potency [6] | Potency [8] | Potency [9] | Potency [11] | Potency [20]
active: Potency [12] 7940 nM

CCCC(C)C1(CC)C(=O)NC(=S)NC1=O (configuration not stated)
inactive: Potency [1] | Potency [2] | Potency [3] | Potency [4] | Potency [5] | Potency [6] | Potency [7] | Potency [8] | Potency [9] | Potency [10] | Potency [11] | Potency [20] | Potency [12] | Potency [13] | Potency [14] | Potency [15] | Potency [16] | Potency [17] | Potency [18] | Potency [19]

C#C[C@]1(O)CC[C@H]2[C@@H]3CCC4=CC(=O)CCC4(C)[C@H]3CCC21C (some centres not stated)
inactive: Potency [1] | Potency [2] | Potency [3] | Potency [4] | Potency [5] | Potency [6] | Potency [8] | Potency [10] | Potency [11] | Potency [20] | Potency [12] | Potency [13] | Potency [14] | Potency [15] | Potency [16] | Potency [17] | Potency [18] | Potency [19]

CC(=O)Oc1ccc2c3c1OC1[C@@H](OC(C)=O)C=C[C@H]4[C@H](C2)N(C)CC[C@]314 (some centres not stated)
inactive: Potency [1] | Potency [2] | Potency [3] | Potency [4] | Potency [5] | Potency [6] | Potency [7] | Potency [8] | Potency [9] | Potency [10] | Potency [11] | Potency [20] | Potency [12] | Potency [13] | Potency [14] | Potency [15] | Potency [16] | Potency [17] | Potency [18] | Potency [19]

CC(=O)O[C@H]1C[C@H](O[C@H]2[C@@H](O)CC(O[C@H]3[C@@H](O)C[C@H](O[C@H]4CC[C@@]5(C)[C@H](CC[C@@H]6[C@@H]5CC[C@]5(C)[C@@H](C7=CC(=O)OC7)CC[C@]65O)C4)O[C@@H]3C)O[C@@H]2C)O[C@H](C)[C@H]1O[C@@H]1O[C@H](CO)[C@@H](O)[C@H](O)[C@H]1O (some centres not stated)
inactive: Potency [1] | Potency [2] | Potency [3] | Potency [4] | Potency [5] | Potency [6] | Potency [7] | Potency [8] | Potency [9] | Potency [10] | Potency [20] | Potency [12] | Potency [13] | Potency [14] | Potency [15] | Potency [18] | Potency [19]

Source: PubChem BioAssay (NCATS)
